PubChem BioAssay
Unmarked numbers belong to inactive results.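 How the source made its calls: active means z-score of at least 1.8 in each of two replicates, scored against plate mean and spread of sample wells; inactive means the rest.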

test: viability rescue of complex I mutant cybrids, primary screen, cell-based, galactose medium, ATP luminescence (AID 1645843); conditions: complex I mutant cybrid cells, 72 h, hits give high values;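 further: positive z means more ATP and so rescue of galactose-driven cybrid death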

Structure (SMILES)	z-score
O=C(Nc1n[nH]c(-c2ccco2)n1)N1CCc2c([nH]c3ccccc23)C1	-0.135
Cc1cccc(CN(C)Cc2ccc(-c3nc(C(F)(F)F)c(C)c(=O)[nH]3)cc2)n1	0.78
Cn1cc(-c2ccccc2OC2(C(=O)O)CCSCC2)cn1	1.44
Cc1ccc(C(=O)NCC2CCCN(C(=O)C3CC3)C2)cn1 (stereo unspecified)	-0.52
COc1ccc(-c2nc(N)nc(Nc3ccc(C)cc3)n2)cc1F	-0.745
CCCC(NC(=O)c1cc(C)oc1C)c1ccccc1 (stereo unspecified)	-0.63
